# Test results as given in PubChem BioAssay AID1159580 (chemical genetic matrix, 2015).
# Out of some 5,500 compounds screened, about 2,000 (36%) were called active. About 18% were inconclusive and are not listed. This is one part of the list. Unmarked numbers belong to inactive results. Rule as the data show it: active = normalized growth mostly below about 0.91 (no sharp cut-off); inconclusive = no clear call, values can overlap the other calls; inactive = mostly above about 0.92.
# Assay: chemical genetic growth profiling, strain panel (AID 1159580);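 also: tested at 20 µM; growth read once vehicle control cultures reached saturation at 30 °C; 1 = growth at the plate median or of vehicle wells; lower values mean less growth of the strain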
# Conditions: S. cerevisiae deletion strains, growth OD
smiles,measurement,setting,value
C=C1CCC2(OC1)OC1CC3C4CC=C5CC(O)CC(O)C5(C)C4CCC3(C)C1C2C (centres undefined),normalized growth,"locus YAL021C, strain ccr4, active compounds read low",0.929
same,normalized growth,"locus YAL026C, strain drs2, active compounds read low",0.87 (active)
same,normalized growth,"locus YAL030W, strain snc1, active compounds read low",1.01
same,normalized growth,"locus YBL061C, strain skt5, active compounds read low",1.01
same,normalized growth,"locus YBR009C, strain hhf1, active compounds read low",0.873 (active)
same,normalized growth,"locus YBR023C, strain chs3, active compounds read low",0.976
same,normalized growth,"locus YBR171W, strain sec66, active compounds read low",1.01
same,normalized growth,"locus YBR231C, strain swc5, active compounds read low",1.03
same,normalized growth,"locus YBR279W, strain paf1, active compounds read low",0.995
same,normalized growth,"locus YCL011C, strain gbp2, active compounds read low",0.914
same,normalized growth,"locus YCL016C, strain dcc1, active compounds read low",0.979
same,normalized growth,"locus YCL069W, strain vba3, active compounds read low",0.939
same,normalized growth,"locus YCR088W, strain abp1, active compounds read low",0.984
same,normalized growth,"locus YDL005C, strain med2, active compounds read low",0.995
same,normalized growth,"locus YDL040C, strain nat1, active compounds read low",1.01
same,normalized growth,"locus YDR001C, strain nth1, active compounds read low",1.01
same,normalized growth,"locus YDR069C, strain doa4, active compounds read low",1.01
same,normalized growth,"locus YDR137W, strain rgp1, active compounds read low",0.586 (active)
same,normalized growth,"locus YDR159W, strain sac3, active compounds read low",0.916
same,normalized growth,"locus YDR195W, strain ref2",0.889
same,normalized growth,"locus YDR297W, strain sur2, active compounds read low",1.01
same,normalized growth,"locus YDR334W, strain swr1, active compounds read low",1.01
same,normalized growth,"locus YDR335W, strain msn5, active compounds read low",0.899 (active)
same,normalized growth,"locus YDR392W, strain spt3, active compounds read low",0.819
same,normalized growth,"locus YEL003W, strain gim4, active compounds read low",0.99
same,normalized growth,"locus YEL037C, strain rad23, active compounds read low",1
same,normalized growth,"locus YEL061C, strain CIN8 (second series), active compounds read low",0.94
same,normalized growth,"locus YER015W, strain faa2, active compounds read low",1
same,normalized growth,"locus YER016W, strain bim1, active compounds read low",0.992
same,normalized growth,"locus YER111C, strain swi4, active compounds read low",0.958
same,normalized growth,"locus YER155C, strain BEM2 (second series), active compounds read low",1.01
same,normalized growth,"locus YFR010W, strain ubp6, active compounds read low",0.97
same,normalized growth,"locus YGL167C, strain pmr1, active compounds read low",1.02
same,normalized growth,"locus YGL173C, strain kem1, active compounds read low",1.01
same,normalized growth,"locus YGL227W, strain vid30, active compounds read low",0.976
same,normalized growth,"locus YGL240W, strain doc1, active compounds read low",1
same,normalized growth,"locus YGL253W, strain hxk2, active compounds read low",0.855 (active)
same,normalized growth,"locus YHR013C, strain ard1, active compounds read low",1.06
same,normalized growth,"locus YHR027C, strain rpn1, active compounds read low",0.966
same,normalized growth,"locus YHR142W, strain chs7, active compounds read low",0.749 (active)
same,normalized growth,"locus YJL092W, strain hpr5, active compounds read low",0.978
same,normalized growth,"locus YJL095W, strain BCK1 (second series), active compounds read low",0.966
same,normalized growth,"locus YJL115W, strain asf1, active compounds read low",1.01
same,normalized growth,"locus YJL129C, strain trk1, active compounds read low",0.853 (active)
same,normalized growth,"locus YJL154C, strain vps35, active compounds read low",1
same,normalized growth,"locus YJL164C, strain tpk1, active compounds read low",0.886 (active)
same,normalized growth,"locus YJL166W, strain qcr8, active compounds read low",0.944
same,normalized growth,"locus YKL160W, strain elf1, active compounds read low",0.986
same,normalized growth,"locus YKR026C, strain gcn3, active compounds read low",0.994
same,normalized growth,"locus YKR091W, strain srl3, active compounds read low",1.01
same,normalized growth,"locus YLL001W, strain dnm1, active compounds read low",0.923
same,normalized growth,"locus YLL026W, active compounds read low",0.98
same,normalized growth,"locus YLL041C, strain sdh2, active compounds read low",1
same,normalized growth,"locus YLR027C, strain aat2, active compounds read low",0.987
same,normalized growth,"locus YLR258W, strain gsy2, active compounds read low",0.988
same,normalized growth,"locus YLR262C, strain YPT6 (second series), active compounds read low",0.548 (active)
same,normalized growth,"locus YLR320W, strain mms22, active compounds read low",0.929
same,normalized growth,"locus YLR342W, strain FKS1, active compounds read low",1.01
same,normalized growth,"locus YLR357W, strain rsc2, active compounds read low",1.07
same,normalized growth,"locus YLR370C, strain arc18, active compounds read low",1.02
same,normalized growth,"locus YLR384C, strain iki3, active compounds read low",1.01
same,normalized growth,"locus YML120C, strain ndi1, active compounds read low",0.928
same,normalized growth,"locus YMR058W, strain fet3, active compounds read low",0.959
same,normalized growth,"locus YMR125W, strain sto1, active compounds read low",1
same,normalized growth,"locus YMR129W, active compounds read low",1.01
same,normalized growth,"locus YMR205C, strain PFK2, active compounds read low",0.865 (active)
same,normalized growth,"locus YMR231W, strain pep5, active compounds read low",1.02
same,normalized growth,"locus YNL071W, strain lat1, active compounds read low",0.846 (active)
same,normalized growth,"locus YNL209W, strain ssb2, active compounds read low",1.02
same,normalized growth,"locus YNL248C, strain rpa49, active compounds read low",0.987
same,normalized growth,"locus YNL322C, strain KRE1 (second series), active compounds read low",1
same,normalized growth,"locus YNR049C, strain mso1, active compounds read low",1
same,normalized growth,"locus YOR001W, strain rrp6, active compounds read low",0.944
same,normalized growth,"locus YOR070C, strain gyp1, active compounds read low",0.997
same,normalized growth,"locus YOR080W, strain dia2, active compounds read low",1.02
same,normalized growth,"locus YOR083W, strain WHI5, active compounds read low",0.979
same,normalized growth,"locus YOR106W, strain vam3, active compounds read low",0.911
same,normalized growth,"locus YOR265W, strain rbl2, active compounds read low",1.01
same,normalized growth,"locus YOR270C, strain vph1, active compounds read low",0.771 (active)
same,normalized growth,"locus YOR290C, strain snf2, active compounds read low",0.887
same,normalized growth,"locus YPL051W, strain arl3, active compounds read low",0.907 (active)
same,normalized growth,"locus YPL078C, strain atp4, active compounds read low",0.929
same,normalized growth,"locus YPL106C, strain sse1, active compounds read low",1.03
same,normalized growth,"locus YPL240C, strain hsp82, active compounds read low",0.974
